Screening results as filed in PubChem.
An excerpt weighted towards active compounds, which were near 3.8% of everything screened.
Y pestis TopoI: blocks Yersinia pestis topoisomerase I activity; Y. pestis Topo-I cleavage product accumulation, plate reader; activity, % at 10 µM; actives 0.064% (n = 360,000); AID 504884; in the data active = activity above about 50%, passing the limit was not always enough
PrPC surface inh: cell surface PrPC inhibition, primary TR-FRET screen | inhibition, % at 13.8 µM | P04156 | actives 0.43% (n = 370,000) | AID 720596 | TR-FRET read-out; in the data active = inhibition above about 24%; also: 0% = median of the test wells and 100% = reference compound wells
FBA Mtb inh: inhibits M. tuberculosis FBA enzyme; P9WQA3; inhibition, % at 1 µM; purified M. tuberculosis FBA, fluorescence read-out; actives 2.3% (n = 360,000); in the data active = inhibition above about 27%;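 also: 0% = vehicle and 100% = reference inhibitor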
Target sequence (P9WQA3 whole entry, looked up): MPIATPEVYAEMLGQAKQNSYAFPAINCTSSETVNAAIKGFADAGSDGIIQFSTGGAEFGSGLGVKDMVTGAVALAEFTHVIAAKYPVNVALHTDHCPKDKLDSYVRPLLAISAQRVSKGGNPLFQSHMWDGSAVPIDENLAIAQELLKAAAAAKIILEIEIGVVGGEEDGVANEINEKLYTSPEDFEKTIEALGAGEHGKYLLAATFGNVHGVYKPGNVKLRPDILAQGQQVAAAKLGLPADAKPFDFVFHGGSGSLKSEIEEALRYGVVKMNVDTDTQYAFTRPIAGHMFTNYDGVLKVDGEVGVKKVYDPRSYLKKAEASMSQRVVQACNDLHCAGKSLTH
Mtb hypoxia rep: reduces hypoxia-regulated biosensor signal in M. tuberculosis; AID 1159583; M. tuberculosis hypoxia-regulated fluorescent reporter, fluorescence; actives 0.1% (n = 300,000); fluorescence inhibition, % (test concentration not listed); in the data active = fluorescence inhibition mostly above about 23%, no sharp cut-off; inactive = mostly below about 17%
PrP UTR inh: inhibition of PrP 5' UTR reporter expression; cell-based PrP 5' UTR mRNA reporter, plate reader; inhibition, % (concentration not given with the values); actives 0.35% (n = 340,000); AID 488862; in the data active = inhibition above about 52%; also: 0 = median of the neutral control wells
GDH-TPI counter: GDH-TPI coupled enzyme inhibition counter-screen | actives 1.2% (n = 360,000) | inhibition, % at 4.8 µM | GDH-TPI coupled enzyme counterscreen, NADH absorbance; in the data active = inhibition above about 30%;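 also: 0% = DMSO wells and 100% = wells lacking the enzyme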
Numbers without * were called inactive.

How did Cc1cc(O)c(C(C)C)cc1N=Nc1ccccc1C(=O)O do in these assays?
Y pestis TopoI: 1.5; PrPC surface inh: -8.9; FBA Mtb inh: -23.5; Mtb hypoxia rep: 50.8*; PrP UTR inh: -12.8; GDH-TPI counter: 15.9

What do the screens show for `CCc1cc(=O)oc2cc(OCC(=O)O)c(Cl)cc12`?
Y pestis TopoI: 1.2; PrPC surface inh: -1.8; FBA Mtb inh: 18.3; Mtb hypoxia rep: 7.5; PrP UTR inh: -10.4; GDH-TPI counter: 22.1

Results for COc1ccccc1/C=C/C=N/n1c(-c2ccncc2)n[nH]c1=S ?
Y pestis TopoI: 3.4; PrPC surface inh: -5.2; FBA Mtb inh: -3.0; PrP UTR inh: 5.9; GDH-TPI counter: 31.5*

What do the screens show for `Cc1ccc(/C=C2\SC(=O)N(CCC(=O)N3CCN(C)CC3)C2=O)cc1`?
Y pestis TopoI: 2.4; PrPC surface inh: 0.8; FBA Mtb inh: 0.2; Mtb hypoxia rep: 4.8; PrP UTR inh: -33.9; GDH-TPI counter: 35.3*

Results for CC(C)CC(NC(=O)c1[nH]cnc1C(=O)Nc1ccccc1)C(=O)OC(C)(C)C (stereo not drawn) ?
Mtb hypoxia rep: -0.3

Results for COCCCn1c(C(=O)NCCN2CCOCC2)cc2c(=O)n3ccccc3nc21 ?
Y pestis TopoI: 1.3; PrPC surface inh: -8.2; FBA Mtb inh: active; Mtb hypoxia rep: 0.5; PrP UTR inh: 4.4; GDH-TPI counter: 9.7

What do the screens show for `CCOC(=O)Cc1csc(SCC(=O)Nc2cc(Cl)ccc2Oc2ccccc2)n1`?
Y pestis TopoI: 67.7*; PrPC surface inh: 5.5; FBA Mtb inh: 0.7; PrP UTR inh: -11.9; GDH-TPI counter: 1.7

Results for CC(=NNc1ncc(Cl)cc1Cl)c1ccc2c(c1)OCO2 ?
Mtb hypoxia rep: 1.3

What do the screens show for `COc1ccc(OC)c(C=NNC(=O)CCCC(=O)Nc2cccc(Br)c2)c1`?
Mtb hypoxia rep: 2.4

Results for COc1ccc(C(=O)Nc2cc(OC)c(Cl)cc2Cl)cc1 ?
Y pestis TopoI: -1.9; PrPC surface inh: 10.0; FBA Mtb inh: -0.5; Mtb hypoxia rep: 10.9; PrP UTR inh: -17.4; GDH-TPI counter: -6.3

What do the screens show for `COc1ccc(CNC(=O)CC2C(=O)N(Cc3ccccc3)CC2Cc2ccccc2)cc1` (stereo not drawn)?
Mtb hypoxia rep: 3.6

Results for COc1c(N2CCN(C(=S)NCc3ccccc3)C(C)C2)c(F)cc2c(=O)c(C(=O)O)cn(C3CC3)c12 (stereo not drawn) ?
Y pestis TopoI: 61.7*; PrPC surface inh: 4.0; FBA Mtb inh: 11.9; PrP UTR inh: 6.9; GDH-TPI counter: 3.2

Results for COc1cc2ccccc2cc1C(=O)N/N=C/c1cccnc1 ?
Y pestis TopoI: 0.9; PrPC surface inh: -0.3; FBA Mtb inh: 6.8; PrP UTR inh: 17.3; GDH-TPI counter: 8.6

Results for COCCCn1c(C(=O)NCCC2=CCCCC2)cc2c(=O)n3cccc(C)c3nc21 ?
Y pestis TopoI: 8.5; PrPC surface inh: 4.0; FBA Mtb inh: 6.0; Mtb hypoxia rep: 12.0; PrP UTR inh: -19.3; GDH-TPI counter: 0.0

What do the screens show for `C=C(C)CNC(=S)NN=C(C)c1ccc(OC)cc1`?
Mtb hypoxia rep: 3.5

How did CCn1cc(/C=C(\NC(=O)c2ccccc2Cl)C(=O)N2CCN(C)CC2)c2ccccc21 do in these assays?
Y pestis TopoI: 2.8; PrPC surface inh: 4.1; FBA Mtb inh: 0.3; Mtb hypoxia rep: -18.1; PrP UTR inh: -2.3; GDH-TPI counter: 39.1*

What do the screens show for `CC1(c2ccccc2)CC(C)(C)N2C(=O)C(=C3SC(=S)NC3=O)c3cccc1c32` (stereo not drawn)?
Mtb hypoxia rep: 4.7

How did CC(=O)N1CCN(C2=NC(=O)/C(=C\c3cccs3)S2)CC1 do in these assays?
Y pestis TopoI: 4.2; PrPC surface inh: -3.9; FBA Mtb inh: -4.0; Mtb hypoxia rep: 18.0; PrP UTR inh: -32.0; GDH-TPI counter: 7.9

What do the screens show for `COc1nc(N/N=C/c2cc3c(cc2Br)OCO3)nc(N2CCOCC2)n1`?
Y pestis TopoI: 3.0; PrPC surface inh: -6.9; FBA Mtb inh: 1.0; PrP UTR inh: -4.4; GDH-TPI counter: 33.0*

What do the screens show for `CCN1CCN(Cc2c(O)ccc3c(C)cc(=O)oc23)CC1`?
Y pestis TopoI: -1.7; PrPC surface inh: -7.9; FBA Mtb inh: active; Mtb hypoxia rep: -9.5; PrP UTR inh: -14.5; GDH-TPI counter: 16.7

What do the screens show for `c1ccc(C2C3CN(CC4CCCCC4)C(c4ccccc4)C34CC2(c2cccnc2)C4)cc1` (stereo not drawn)?
Mtb hypoxia rep: 7.6

What do the screens show for `CCCC1C(C#N)=C(N)Oc2cc(C)n(C)c(=O)c21` (stereo not drawn)?
Y pestis TopoI: -3.0; PrPC surface inh: -1.7; FBA Mtb inh: 114.4*; Mtb hypoxia rep: 8.2; PrP UTR inh: 7.6; GDH-TPI counter: 9.2

How did COc1ccc(C2=Nn3c(nnc3-c3ccccc3Cl)SC2)cc1OC1CCOC1 (stereo not drawn) do in these assays?
Y pestis TopoI: 10.3; PrPC surface inh: 3.2; FBA Mtb inh: 3.5; Mtb hypoxia rep: -3.9; PrP UTR inh: 4.5; GDH-TPI counter: 5.9

Results for Cc1nc2scc(C)n2c(=O)c1S(=O)(=O)NCc1ccccc1 ?
Y pestis TopoI: -0.5; PrPC surface inh: 8.4; FBA Mtb inh: 23.8; Mtb hypoxia rep: 3.4; PrP UTR inh: 0.3; GDH-TPI counter: 37.9*

How did C/C(C=NNC(=O)Cn1nccc1C)=C\c1ccc(C(C)C)cc1 do in these assays?
Mtb hypoxia rep: 1.5

Results for Cc1ccc(S(=O)(=O)Nc2nc3ccccc3nc2NCC2CCCO2)cc1 (stereo not drawn) ?
Y pestis TopoI: 6.3; PrPC surface inh: 2.2; FBA Mtb inh: 13.5; Mtb hypoxia rep: 14.7; PrP UTR inh: -25.9; GDH-TPI counter: 10.6

How did Oc1ccc(O)c(C=NNC(=S)NC2CC3CC2C2C=CCC32)c1 (stereo not drawn) do in these assays?
Y pestis TopoI: -15.4; PrPC surface inh: -8.0; FBA Mtb inh: 2.4; GDH-TPI counter: 31.0*

How did Cc1cc(C)c2c(N)c(C(=O)NN=Cc3cccs3)sc2n1 do in these assays?
Mtb hypoxia rep: -4.1

What do the screens show for `COc1ccc(Cc2nnc(N/N=C/c3ccc(N(C)C)cc3)[nH]c2=O)cc1OC`?
Y pestis TopoI: -8.6; PrPC surface inh: 7.5; FBA Mtb inh: -2.3; PrP UTR inh: -2.9; GDH-TPI counter: 77.9*

What do the screens show for `Cc1cc(-c2nc3ccccc3s2)ccc1N`?
Y pestis TopoI: -2.0; PrPC surface inh: -5.2; FBA Mtb inh: active; PrP UTR inh: 28.3; GDH-TPI counter: 37.1*

What do the screens show for `COc1c2ccoc2c(OCC(O)C(C)(C)OC)c2oc(=O)ccc12` (stereo not drawn)?
Mtb hypoxia rep: 5.7

What do the screens show for `N=c1nc(-c2ccccc2)ccn1O`?
Y pestis TopoI: 1.0; PrPC surface inh: -7.0; FBA Mtb inh: -14.9; PrP UTR inh: -24.4; GDH-TPI counter: 39.1*

Results for O=C1CCCC2=C1C(c1ccc(Cl)cc1)n1c(sc(=Cc3ccc4ccncc4c3)c1=O)=N2 (stereo not drawn) ?
Mtb hypoxia rep: -2.5
